# From PubChem BioAssay (EPA / NIEHS)
# Active and inactive are the calls of the source. Rule for the calls: active = hit-call score of the fitted dose curve at least 0.9, where 1 is the maximum; inactive = score below 0.9.
# Experiment: APR_HepG2_MicrotubuleCSK_72hr: Apredica 72-hour HepG2 Assay for Microtubule CSK Stabilty (AID 2282919)
# Details: HepG2 microtubule cytoskeleton, high-content imaging, actives raise or lower the signal
# Description: APR_HepG2_72hr is a cell-based, multiplexed-readout assay that uses HepG2, a human liver cell line, with measurements taken at 72 hours after chemical dosing in a 384-well plate.APR_HepG2_MicrotubuleCSK_72hr is one of 10 assay component(s) measured or calculated from the APR_HepG2_72hr assay. It is designed to make measurements of protein conformation, a form of conformation reporter, as detected with fluorescence intensity signals by HCS Fluorescent Imaging technology.Data from the assay component APR_HepG2_MicrotubuleCSK_72hr was analyzed into 1 assay endpoint. This assay endpoint, APR_HepG2_MicrotubuleCSK_72hr, was analyzed with bidirectional fitting relative to DMSO as the negative control and baseline of activity. Using a type of conformation reporter, measures of protein for gain or loss-of-signal activity can be used to understand the signaling at the cellular-level. Furthermore, this assay endpoint can be referred to as a primary readout, because this assay has produced multiple assay endpoints where this one serves a signaling function. To generalize the intended target to other relatable targets, this assay endpoint is annotated to the cell morphology intended target family, where the subfamily is cell conformation.
# Cells were treated with dimethyl sulfoxide (DMSO) as a solvent control at a final concentration of 0.5% v/v or with compounds in DMSO with a resulting final DMSO concentration of 0.5% v/v. Compound treatment was done at concentrations of 0.39, 0.78, 1.56, 3.12, 6.24, 12.5, 25, 50, 100, and 200 uM in duplicate on each plate. Cells were treated with compounds for 1, 24, or 72 hr. Carbonyl […] m-chloro-phenylhydrazone (CCCP) and taxol were used as positive controls for mitochondrial function and cytoskeletal stability, respectively; DMSO served as the negative control for this experiment. Cells were fixed by the direct addition of 50 uL formaldehyde in Hank's Balanced Salt Solution (HBSS) to a final concentration of 3.7%. After incubation in the fixation medium for 30 min at room temperature (293-298 K), cells were rinsed twice with HBSS and treated with cell permeabilization buffer (16 uL of 0.5% Triton X-100) for 10 min at room temperature (293-298 K) before labeling. For mitochondrial membrane potential and mitochondrial measurements, pre-fixed cells were incubated with 50 uL of MitoTracker Red CMXRos (Invitrogen) at a concentration of 250 nM for 30 min before fixation. In the remaining cases, post-fixed cells were labeled by incubation with a multiplexed mixture of primary antibodies in HBSS for 60 min at room temperature (293-298 K) to detect immunoreactivity of c-Jun (1:500), phospho-histone H3 (1:100), phospho-histone H2A.x (1:200), p53 (1:400), alpha-tubulin (1:200) and Hoechst 33342 (2 ug/mL). Cells were labeled for multiplexed imaging on two separate plates: a) Hoechst 33342, MitoTracker Red, phospho-histone H3, and alpha-tubulin, and b) Hoechst 33342, phospho-histone H2A.x, and c-Jun. A final rinse with HBSS (50 uL) was performed before analysis. The primary and secondary antibodies for the proteins were phospho-histone H3 (rabbit anti-phospho-histone H3 and FITC-donkey anti-rabbit IgG), phospho-histone H2A.x (mouse anti-phospho-histone H2A.x and FITC-donkey anti-mouse IgG), c-Jun (rabbit anti-phospho-c-Jun and Cy3-donkey anti-rabbit IgG), p53 (sheep anti-p53 and Cy5-donkey anti-sheep IgG), alpha-tubulin (mouse anti-alpha-tubulin and Cy5-donkey anti-mouse IgG). These antibodies are available as the CellCiphr HepG2 assay kit (Millipore).Digital images of each well were captured using a Cellomics ArrayScan VTI (Thermo Scientific Cellomics) (0.8 NA objective, 0.63x optical coupler, and XF-93 filter set) at 20x magnification. The images were acquired using the autofocus feature of the ArrayScan instrument, which entails the following steps. First, the camera focuses on channel 1 (Hoechst 33342), where nuclei are identified. Second, a Z offset of 1 um is used for capturing mitochondria (MitoTracker Red). […]
Structure (SMILES),outcome,AC50
CN(C)NC(=O)CCC(=O)O,inactive,–
CC(C)N(C(=O)SCC(Cl)=C(Cl)Cl)C(C)C,–,99.5 µM (active)
CSc1nc(NC(C)C)nc(NC(C)C)n1,inactive,–
CCCSP(=O)(OCC)Oc1ccc(Br)cc1Cl (stereo not given),–,113 µM (active)
CNC(=O)Oc1cccc2c1OC(C)(C)O2,inactive,–
CCC(=O)Nc1ccc(Cl)c(Cl)c1,inactive,–
CCOP(=S)(OCC)Oc1cc(C)nc(C(C)C)n1,inactive,–
COP(=O)(OC)C(O)C(Cl)(Cl)Cl (stereo not given),inactive,–
COc1cc(OC)nc(Sc2cccc(Cl)c2C(=O)O)n1,inactive,–
CCOP(=O)(SC(C)CC)N1CCSC1=O (stereo not given),inactive,–
CCC(CC)Nc1c([N+](=O)[O-])cc(C)c(C)c1[N+](=O)[O-],–,108 µM (active)
CCCCOC(=O)c1ccccc1C(=O)O,inactive,–
CC(Oc1cccc(Cl)c1)C(=O)O (stereo not given),inactive,–
CCOP(=S)(OCC)SCCSCC,inactive,–
CN1COCN(Cc2cnc(Cl)s2)C1=N[N+](=O)[O-],inactive,–
CC(C1CC1)C(O)(Cn1cncn1)c1ccc(Cl)cc1 (stereo not given),inactive,–
FC(F)C(F)(F)OCC(Cn1cncn1)c1ccc(Cl)cc1Cl (stereo not given),–,84.6 µM (active)
CCc1cccc(C)c1N(C(=O)CCl)C(C)COC (stereo not given),–,62.4 µM (active)
CCOP(=S)(Oc1cnc(C(C)(C)C)nc1)OC(C)C (stereo not given),–,66.5 µM (active)
CCCCOC(=O)[C@@H](C)Oc1ccc(Oc2ccc(C#N)cc2F)cc1,inactive,–

Structure (SMILES),outcome,AC50
CN(C)[C@@H]1C(=O)C(C(N)=O)=C(O)[C@@]2(O)C(=O)C3=C(O)c4c(O)cccc4[C@@](C)(O)[C@H]3[C@H](O)[C@@H]12,inactive,–
CNc1cnn(-c2cccc(C(F)(F)F)c2)c(=O)c1Cl,inactive,–
CCCOc1nn(C(=O)NS(=O)(=O)c2ccccc2C(=O)OC)c(=O)n1C,inactive,–
C[N+]1(C)CCCCC1,inactive,–
CCCOCC(=Nc1ccc(Cl)cc1C(F)(F)F)n1ccnc1,inactive,–
Cc1cc(C2CC2)nc(Nc2ccccc2)n1,–,56.9 µM (active)
CCc1cccc(CC)c1N(COC)C(=O)CCl,inactive,–
CCOP(=S)(OCC)Oc1ccc([N+](=O)[O-])cc1,inactive,–
COP(=O)(NC(C)=O)SC (stereo not given),inactive,–
C#CC(C)(C)NC(=O)c1cc(Cl)cc(Cl)c1,inactive,–
CCNc1nc(Cl)nc(NC(C)(C)C#N)n1,inactive,–
Nc1nc(N)nc(NC2CC2)n1,inactive,–
CC[C@H](C)[C@H]1O[C@]2(C=C[C@@H]1C)C[C@@H]1C[C@@H](C/C=C(\C)[C@@H](O[C@H]3C[C@H](OC)[C@@H](O[C@H]4C[C@H](OC)[C@@H](NC)[C@H](C)O4)[C@H](C)O3)[C@@H](C)/C=C/C=C3\CO[C@@H]4[C@H](O)C(C)=C[C@@H](C(=O)O1)[C@]34O)O2,inactive,–
CCC(=NOC/C=C/Cl)C1=C(O)CC(C2CCOCC2)CC1=O (stereo not given),inactive,–
CC(=NC#N)N(C)Cc1ccc(Cl)nc1,inactive,–
CCOP(=O)(OCC)Oc1cc(C)nc(C(C)C)n1,inactive,–
C=C(C)[C@H]1Cc2c(ccc3c2O[C@@H]2COc4cc(OC)c(OC)cc4[C@@H]2C3=O)O1,inactive,–
COc1cccc(C(=O)NN(C(=O)c2cc(C)cc(C)c2)C(C)(C)C)c1C,inactive,–
CON=C(C(=O)OC)c1ccccc1CON=C(C)c1cccc(C(F)(F)F)c1,–,0.309 µM (active)
CCOC(=O)CC(SP(=O)(OC)OC)C(=O)OCC (stereo not given),inactive,–
